Experimental data as given in PubChem BioAssay AID2284354 (EPA ToxCast).
Inconclusive results are not listed. The source made the active and inactive calls. How the source made its calls: active means hit-call score of the fitted dose curve at least 0.9, where 1 is the maximum; inconclusive means response in the unintended direction; inactive means score below 0.9.

molecular target: human Retinoid X Receptor beta (RXRb), RXRB (gene 6257) (UniProt P28702); assay: ATG_hRXRb_EcoTox2: Attagene TRANS-FACTORIAL EcoTox-2 HepG2 Assay for human Retinoid X Receptor beta (RXRb)
Sequence (P28702 whole entry, looked up): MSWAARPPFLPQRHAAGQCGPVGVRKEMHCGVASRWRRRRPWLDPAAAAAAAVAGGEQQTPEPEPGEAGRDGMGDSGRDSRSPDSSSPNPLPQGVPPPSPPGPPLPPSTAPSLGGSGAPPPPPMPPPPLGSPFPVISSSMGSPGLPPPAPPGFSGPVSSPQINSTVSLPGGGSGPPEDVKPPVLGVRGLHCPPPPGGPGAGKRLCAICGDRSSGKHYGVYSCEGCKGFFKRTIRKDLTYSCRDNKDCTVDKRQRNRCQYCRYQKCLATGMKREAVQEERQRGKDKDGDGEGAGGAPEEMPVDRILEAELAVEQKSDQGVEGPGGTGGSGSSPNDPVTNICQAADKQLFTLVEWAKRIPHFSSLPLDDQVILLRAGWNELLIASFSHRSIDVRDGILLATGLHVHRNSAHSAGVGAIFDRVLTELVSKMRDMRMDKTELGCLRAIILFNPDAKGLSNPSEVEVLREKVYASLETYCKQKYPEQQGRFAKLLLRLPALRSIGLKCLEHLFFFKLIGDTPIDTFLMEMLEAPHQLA
Experimental: ATG_EcoTox2 is a cell-based, multiplexed assay created by modifying the existing Attagene TRANS-FACTORIAL system to include a panel of nuclear receptors from some or all the following species: human (Homo sapiens), african clawed frog (Xenopus laevis), rainbow trout (Oncorhynchus mykiss), japanese medaka (Oryzias latipes), and zebrafish (Danio rerio). The ECOTOX2-FACTORIAL format uses HepG2, a human liver cell line, with measurements taken at 24 hours after chemical dosing in a 24-well plate. ATG_hRXRb_EcoTox2 is one of 29 assay components calculated in the ATG_EcoTox2 assay. It is designed to make measurements of mRNA induction, a form of inducible reporter, as detected with fluorescence intensity signals by Reverse transcription polymerase chain reaction (RT-PCR) and Capillary electrophoresis technology.The assay endpoint ATG_hRXRb_EcoTox2 was analyzed in the positive analysis fitting direction relative to DMSO as the negative control and baseline of activity. Using a type of inducible reporter, measures of mRNA for gain-of-signal activity can be used to understand the reporter gene at the transcription factor-level as they relate to the gene RXRb. Furthermore, this assay endpoint can be referred to as a primary readout, because this assay has produced multiple assay endpoints where this one serves a reporter gene function. To generalize the intended target to other relatable targets, this assay endpoint is annotated to the nuclear receptor intended target family, where the subfamily is non-steroidal.
Human liver HepG2 cells are transiently transfected with multiple reporter transcription units (MRTUs) in 6-well plates using FuGene 6 reagent (Roche; 3 ml FuGene/1 mg DNA). The MRTU constructs are regulated by a cis-regulating element (promoter). Each RTU expresses a GAL4-UAS that regulates the transcription of a nearby target reporter gene sequence. A major difference between the CIS and TRANS system is that in CIS activities of endogenous TFs are measured, whereas the TRANS assay evaluates changes in activities of exogenous, chimeric NR-Gal4 proteins. […] At the end of 24 hour incubation, total RNA was isolated using TriZol reagent (Invitrogen). The isolated RNA is then reverse-transcribed using oligo(dT) primer and Mo-MLV reverse transcriptase (Invitrogen) with DNAse I (Ambion) treatment for 30 min. The one-tenth of the produced cDNA was amplified by PCR using Taq DNA polymerase (Invitrogen) and two reporter sequence-specific primers. The PCR products were fluorescently labeled by primer extension with 6-arboxyfluorescein (6-FAM) 5'-labeled reporter sequence-specific primer (2 min at 95 C, 20 s at 68 C and 10 min at 72 C) and these products were digested with 5U of HpaI (New England Biolabs) for 2h at 37 C. The fragments were purified using Qiaquick PCR columns (Qiagen), analyzed on an ABI 3130xL genetic analyzer (Applied Biosystems) with peak positions identified by using a set of X-rhodamine (ROX)-labeled MapMarker1000 molecular weight standards (BioVentures). The raw capillary electrophoresis data was processed using Attagraph software (Attagene).

**Q.** With `C[C@@H]1C[C@H]2[C@@H]3CCC4=CC(=O)C=C[C@]4(C)[C@@]3(F)[C@@H](O)C[C@]2(C)[C@@]1(O)C(=O)COP(=O)(O)O` as the compound, how does the outcome read?
**A.** inactive

**Q.** Which outcome does the source give for `CC(C)(Oc1ccc(Cl)cc1)C(=O)O` here?
**A.** inactive

**Q.** How did the outcome turn out when `CC(C)(Oc1ccc(C2CC2(Cl)Cl)cc1)C(=O)O` (centres undefined) was run?
**A.** inactive

**Q.** `CN(CCOc1ccc(CC2SC(=O)NC2=O)cc1)c1ccccn1` (centres undefined) was tested. Which AC50 did it give?
**A.** 13 µM (active)

**Q.** Which outcome does the source give for `C[C@]12C=CC(=O)C=C1CC[C@@H]1[C@@H]2C(=O)C[C@@]2(C)[C@H]1CC[C@]2(O)C(=O)CO` here?
**A.** inactive

**Q.** Which AC50 does the source give for `Cc1ccc(C)c(OCCCC(C)(C)C(=O)O)c1` here?
**A.** 18.6 µM (active)

**Q.** How did the outcome turn out when `CC(C)OC(=O)C(C)(C)Oc1ccc(C(=O)c2ccc(Cl)cc2)cc1` was run?
**A.** inactive

**Q.** For `CC(c1cc2ccccc2s1)N(O)C(N)=O` (centres undefined), which outcome is on record?
**A.** inactive

**Q.** With `CC(C)(Oc1ccc(CCNC(=O)c2ccc(Cl)cc2)cc1)C(=O)O` as the compound, how does the outcome read?
**A.** inactive
